# NPC1 prom act – NPC1 promoter activation; Huh7 NPC1 promoter luciferase reporter, 24 h; Potency, µM (titrated, usually from 9.22 µM), without a hit: at the highest dose activation, actives largely listed as activators; actives 2.4% (n = 320,000); further: % of control where 0% means no effect; nearly all actives have a fitted effect of over 60% in size
#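 Huh7 reporter cells (NPC1 promoter driving luciferase) are dosed with compound for 24 h at 37 °C, 5% CO2; luciferase detection reagent is then added and luminescence measured after 10 min at ambient temperature.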
# ELG1 repair inh – ELG1-dependent DNA repair inhibition. HEK293T ELG1-luciferase reporter, luminescence, 16 h; DNA damage induced by 5-fluorouridine. Potency, µM (highest dose often 46.1 µM), inactives show top-dose activity change, negative = inhibition, most hits filed as inhibitors. actives 2.3% (n = 330,000); further: on the % scale 0 is the no-effect control and ±100 the full control effect; nearly all actives have a fitted effect of over 55% in size
#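 Cells (2,000 per well) received 5-fluorouridine plus test compound or DMSO and were incubated 16 hr at 37 °C, 5% CO2. Luciferase activity was read by luminescence 30 min after ONE-Glo addition; signal suppression marked inhibition of damage-induced ELG1 function.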
# FLuc modulator – counter-screen for miR-21 project: firefly luciferase inhibitors or activators | Potency, µM (series often up to 57.5 µM), without a hit: at the highest dose activity change, negative = inhibition, hits mostly inhibitors | actives 6.9% (n = 360,000) | P08659 | AID 588342 | purified FLuc, Km substrates, luminescence inhibition;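 further: plate controls were vehicle for no effect and reference inhibitor for full effect; nearly all actives have a fitted effect of over 55% in size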
# Target sequence (P08659 whole entry, looked up): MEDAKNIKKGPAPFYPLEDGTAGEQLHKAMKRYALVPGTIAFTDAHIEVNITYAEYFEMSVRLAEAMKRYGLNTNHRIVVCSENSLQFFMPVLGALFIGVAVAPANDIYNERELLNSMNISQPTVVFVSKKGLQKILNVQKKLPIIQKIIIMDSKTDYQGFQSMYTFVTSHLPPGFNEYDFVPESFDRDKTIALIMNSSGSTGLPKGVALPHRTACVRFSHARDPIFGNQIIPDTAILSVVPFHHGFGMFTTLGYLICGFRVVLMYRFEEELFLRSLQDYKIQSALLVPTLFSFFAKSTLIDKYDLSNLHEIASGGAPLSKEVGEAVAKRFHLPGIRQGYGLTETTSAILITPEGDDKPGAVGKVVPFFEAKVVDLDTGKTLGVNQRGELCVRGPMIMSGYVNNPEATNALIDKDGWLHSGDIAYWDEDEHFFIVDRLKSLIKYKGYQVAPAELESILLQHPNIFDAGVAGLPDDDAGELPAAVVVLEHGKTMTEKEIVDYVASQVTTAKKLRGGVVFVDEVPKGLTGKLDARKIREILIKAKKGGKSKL
#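 Biochemical qHTS of compounds, final roughly 60 µM downward over six points, against 10 nM purified firefly luciferase using Km concentrations of substrates (10 uM D-luciferin, 10 uM ATP) in Tris acetate pH 7.5 buffer; luminescence output.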
# SMN2 splice enh – enhancers of SMN2 splice variant expression; Potency, µM (top dose mostly 46.1 µM), inactives show top-dose activity change, positive = activation, usual class: activators; HEK293 SMN2-luciferase splicing reporter, luminescence, 30-36 h; AID 1458; actives 2.8% (n = 210,000); further: % of control where 0% means no effect; nearly all actives have a fitted effect of over 55% in size
#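 HEK293 cells carry an SMN2 […]–luciferase reporter in which exon 7 inclusion puts luciferase in frame. Cells were plated 10-12 h before compound addition, then incubated 30-36 h at 37C. ONE-Glo luminescence was read; sodium butyrate at 4.5 mM final served as control.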
# Rab9 prom act – Rab9 promoter activation; Huh7 Rab9 promoter-luciferase reporter, luminescence, 24 h; Potency, µM (top dose mostly 9.22 µM), inactives show top-dose activation, negative = inhibition, hits mostly activators; actives 2.8% (n = 320,000); AID 485297; further: % of control where 0% means no effect; nearly all actives have a fitted effect of over 60% in size
#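 Stable Rab9-luc Huh7, 1500 cells/well, 2 h settle; cmpd in DMSO, 24 h, 37 °C/5% CO2; luciferase reagent 10 min RT; luminescence.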
# ELG1 genotox – inducers of genotoxicity in HEK293T ELG1-luciferase cells | HEK293T ELG1-luciferase reporter, luminescence, 16 h | Potency, µM (top dose mostly 46 µM), without a hit: top-dose activity change, positive = activation, actives largely listed as activators | actives 1.3% (n = 330,000) | AID 504466; further: % of control where 0% means no effect; nearly all actives have a fitted effect of over 60% in size
#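 Genotoxic stress is detected as increased luminescence from luciferase-tagged ELG1 in HEK293T cells, measured with ONE-Glo after a 16 hr treatment at 37 °C.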
# The depositor's hits bear a star; u = inconclusive; x = no result given; [ ] = dose if it differs, or a comment. Most compounds without a hit are left out; they make up all but 9.3% or so of the library. The call rests on the fitted dose curve; in most records, active means well fitted curve in the direction sought with a large enough effect; inconclusive means small, poorly fitted or top-dose-only effect, or another doubt; inactive means no such curve, though single readings can be large; an effect the other way counts as inactive or inconclusive. Potency means the concentration at half of the fitted maximal effect.
SMILES,NPC1 prom act,ELG1 repair inh,FLuc modulator,SMN2 splice enh,Rab9 prom act,ELG1 genotox
O=C1N/C(=N/O)S/C1=C/c1cccc([N+](=O)[O-])c1,9%,u,21µM*,-14%,-1%,5%
O=C(CCC(=O)N/N=C/c1cc(Cl)cc(Cl)c1O)NCc1ccccc1,1%,u,-16%,x,-2%,-2%
CCN(CC)S(=O)(=O)c1ccc2oc(Nc3ccccc3)nc2c1,u,u,15µM*,x,u,u
Cc1[nH]nc(Nc2ccc(C(C)C)cc2)c1[N+](=O)[O-],3.5µM*,u,9.5µM*,x,3.5µM*,u
Cn1ncc([N+](=O)[O-])c1C(=O)Nc1ccc(Cl)cc1,-3%,-6%,1%,x,6%,-3%
CCCOc1ccc(-c2cn3ccccc3n2)cc1,u,u,0.38µM*,2.2µM*,0.32µM*,u
Cc1cccnc1Nc1nc(-c2ccc(O)c(O)c2)cs1,1%,u,17µM*,3%,u,5.2µM*
CS(=O)(=O)c1ccc(C(=O)Nc2ccc(-c3nc4ccccc4[nH]3)cc2)cc1,u,u,2%,x,2.5µM*,10%
COC(=O)c1c(N2C(=O)[C@H]3[C@@H](C2=O)[C@]2(C(=O)Nc4c(C)cccc42)N2CCC[C@@H]32)sc(C)c1C,-6%,16µM*,-2%,6%,4%,1%
CC(C)(C)c1csc(NC(=O)c2ccc(Br)o2)n1,u,u,27µM*,x,u,-6%
O=C(Nc1cccc(F)c1)c1ccc2c(c1)OCO2,2.8µM*,u,11µM*,6.3µM*,1.6µM*,5.2µM*
Cn1c(C(=O)NCc2ccc3c(c2)OCO3)cc2sccc21,0%,-6%,-17%,8%,1%,4%
CC(Oc1ccccc1)C(=O)OCC(=O)N1CC(=O)Nc2ccccc21 (configuration not stated),-5%,-6%,-1%,5%,-2%,0%
S=C(NCc1ccco1)Nc1ccc(Cl)cc1Cl,16%,u,u,-24%,19%,17%
CC(=O)N=C(N)Sc1nc2ccccc2[nH]1,2.5µM*,u,15µM*,13µM*,4µM*,u
O=c1[nH][nH]cc1C=Nc1cc(Cl)ccc1O,-12%,-14%,-2%,41%,-7%,0%
CC1CCN(C(=O)c2ccc(NC(=O)c3cccs3)cc2)CC1,-2%,-3%,u,x,0%,2%
Nc1nn(-c2ccccc2)nc1C(=O)OCc1ccccc1F,1%,21%,17µM*,15%,15%,6%
CC(=O)c1ccc(OC(C)c2nc3ccccc3s2)cc1 (configuration not stated),29%,u,u,x,u,u
COc1ccc(-c2cccc(NC(=O)COc3ccc(Cl)cc3)c2)nn1,3%,-7%,21µM*,x,-3%,-5%
CCc1ccc(NC(=O)Cn2nc3c4ccccc4n(Cc4ccccc4)cc-3c2=O)cc1,x,x,-2%,x,x,x
O=C(Nc1ccc2c(c1)OCO2)c1ccc(Br)c(S(=O)(=O)N2CCCC2)c1,-6%,21µM*,u,-59%,0%,-10%
N#CCSc1ccc2nc(-c3ccccc3)cn2n1,2.8µM*,u,7.6µM*,x,2µM*,u
CCN(C(=O)c1cc2cc3ccc(C)cc3nc2o1)c1ccc(OC)cc1,2%,-18%,u,-35%,-3%,15%
Cc1cc(Cl)ccc1OCC(=O)Nc1nc(-c2cccs2)cs1,-3%,16%,24µM*,-10%,-1%,-1%
SMILES,NPC1 prom act,ELG1 repair inh,FLuc modulator,SMN2 splice enh,Rab9 prom act,ELG1 genotox
C/C(=N\NC(=O)C(=O)Nc1cccc(C(F)(F)F)c1)c1ccc(Cl)s1,0%,0%,2%,-17%,3%,-1%
C=C[C@@H]1c2cccc(C)c2N(S(=O)(=O)c2ccc(C)cc2)[C@H](c2ccc(OC(C)=O)cc2)C1(C#N)C#N,x,-5%,x,x,x,-4%
CCCSc1nnc(CSc2nc(C)cc(C)n2)n1C,-2%,11%,0%,1%,18%,10%
Cc1oncc1C(=O)Nc1ccc2ccccc2c1,u,u,19µM*,x,u,u
CCN1CCN(c2ncc3c(n2)CCN(Cc2sccc2C)C3)CC1,x,x,-1%,x,x,x
O=C(NCc1cccnc1)c1ccc(-c2cc3ccccc3oc2=O)cc1,21%,2%,u,-72%,25%,u
Cc1cnc(CNc2cc(-c3ccoc3)ncn2)cn1,x,x,x,5%,x,x
O=C1NC(=Nc2ccccc2)S/C1=C\c1cccn1-c1ccccc1,-1%,u,11µM*,u,24%,u
Cc1ccc2nc(-c3ccccc3F)c(Nc3ccc(Cl)cc3)n2c1,x,x,-17%,-19%,x,x
CN(C)c1ccc(/C=N/NC(=O)c2ccccc2)cc1,2.8µM*,u,5.4µM*,11µM*,0.89µM*,u
CC(=O)Nc1ccc(C2=NNC(=NCC3CCCO3)SC2)cc1 (configuration not stated),11%,u,-19%,x,16%,2%
CC(=O)C[C@@H](O)CC(=O)[C@H]1OC(=O)CCCCCCCCc2ccccc21,x,18%,x,x,x,0%
COc1ccc(-c2nc(-c3cccs3)c(-c3cccs3)[nH]2)cc1O,1%,u,17µM*,27%,-2%,-15%
CCN(CC)CCCN(Cc1cc2cc(OC)c(OC)cc2[nH]c1=O)C(=O)Nc1ccccc1,1%,u,-15%,11%,0%,14%
C=CCN(CC(=O)NC1CCS(=O)(=O)C1)S(=O)(=O)c1ccccc1C(F)(F)F (configuration not stated),-7%,u,-1%,5%,-2%,-2%
CCC1S/C(=N/C(=O)NC2CCCCC2)NC1=O (configuration not stated),u,u,u,11µM*,u,u
O=C(N/N=C/c1cc(Br)cc(Br)c1O)c1cccc(N2CCCC2=O)c1,-3%,u,u,x,-3%,10%
Nc1ccc2nn(-c3cccc4ccccc34)nc2c1,8%,u,19µM*,-3%,12%,7%
CCCC(=O)Nc1cccc(NC(=O)c2ccc3c(c2)OCCO3)c1,23%,u,9.5µM*,13µM*,19%,u
COc1ccc(C(=O)N(C)Cc2cnn(Cc3ccccc3)c2)cc1S(=O)(=O)N1CCOCC1,-27%,1%,1%,x,-26%,-1%
CC(C(=O)Nc1ccccc1C(F)(F)F)N1CCN(C)CC1 (configuration not stated),8%,u,0%,x,-1%,-1%
CCOC(=O)c1sc2nc(CC(=O)OC)nc(N3CCN(c4ccccn4)CC3)c2c1C,-7%,9.2µM*,-2%,-12%,-2%,3%
CCOC(=O)CSc1ncnc2c1nnn2-c1ccc(F)cc1,0%,u,15µM*,-15%,3%,6%
